Our source for the growth inhibition values is PubChem BioAssay (NCI).

The panel holds about 79,000 compounds, 15% with a hit somewhere; the sample as a whole holds those more often. Values without a mark were called inactive. Calls of active or inactive are those of the source. Cut-off read from the data, not from the text of the source: active = growth inhibition above about 70%; inactive = the rest.

Assay [1] is described as follows: NCI Yeast Anticancer Drug Screen. Data for the rad50 strain (AID 155).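 Note: 0% = growth of vehicle-only cultures of the same strain.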 The following applies: S. cerevisiae rad50 strain growth inhibition, active compounds read high. In outline: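 Inhibition values express reduced yeast growth in compound-treated cultures relative to vehicle-treated controls.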
The nature of assay [2]: NCI Yeast Anticancer Drug Screen. Data for the mec2-1 strain (AID 157). The following applies: S. cerevisiae mec2-1 strain, active compounds read high. An outline of the steps: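 Vehicle-treated cultures served as reference for growth inhibition of compound-exposed mec2-1 yeast.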
Assay [3] is described as follows: NCI Yeast Anticancer Drug Screen. Data for the sgs1 mgt1 strain (AID 161).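 Note: 0% = growth of cultures given vehicle only.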 The following applies: S. cerevisiae sgs1 mgt1 strain, active compounds read high. In outline: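 Test agents were incubated with a DNA-repair-mutant yeast strain. Growth was then read and compared against vehicle-treated controls.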
Assay [4] is described as follows: NCI Yeast Anticancer Drug Screen. Data for the cln2 rad14 strain (AID 165).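 Note: 0% = growth equal to vehicle treated cultures.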 The following applies: S. cerevisiae cln2 rad14 strain, active compounds read high. In outline: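 Each compound was tested on cln2 rad14 yeast. Inhibition of growth was calculated against vehicle-exposed controls.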
Assay [5] in a line: NCI Yeast Anticancer Drug Screen. Data for the bub3 strain (AID 167). The conditions noted are these: S. cerevisiae bub3 mutant strain, active compounds read high. An outline of the steps: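 Steps: expose the mutant yeast strain to compound; grow alongside vehicle-treated cultures; measure growth; express inhibition against the vehicle cultures.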
A short description of assay [6]: NCI Yeast Anticancer Drug Screen. Data for the mlh1 rad18 strain (AID 175). The following applies: S. cerevisiae mlh1 rad18 strain growth inhibition, active compounds read high. In outline: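 Vehicle-treated cultures served as the reference for growth inhibition in a yeast strain carrying DNA damage repair alterations exposed to each compound.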
Where [7] appears, read: at 5.0 µM (retest, dose inferred, filed as 0.5).
Where [8] appears, read: at 50.0 µM (retest, dose inferred, filed as 5.0).

Take `Cc1cccc2c(=O)c3ccccc3oc12`: the growth inhibition in assay [1] (setting [7]) was 5%; in assay [1] (setting [8]) it was 42%; in assay [1] (at 50.0 µM), 47.5%; in assay [2] (setting [7]), 2%; in assay [2] (setting [8]), 11%; in assay [2] (at 50.0 µM), 17.2%. Further, the growth inhibition in assay [3] (setting [7]) is -1%; in assay [3] (setting [8]), 18%; in assay [3] (at 50.0 µM), 15.4%; in assay [4] (setting [7]) it was 12%; in assay [4] (setting [8]), -1%; in assay [4] (at 50.0 µM), -63.5%. Also, the growth inhibition in assay [5] (setting [7]) is 9%; in assay [5] (setting [8]) it was 19%; in assay [5] (at 50.0 µM), 14.5%; in assay [6] (setting [7]), 9%; in assay [6] (setting [8]) it was 11%; in assay [6] (at 50.0 µM), 3.5%.
Consider `Nc1ccc(Cl)c2c1C(=O)c1ccccc1C2=O`, for which the growth inhibition in assay [1] (setting [7]) is 40%; in assay [1] (setting [8]) it was 19%; in assay [1] (at 50.0 µM), 98.8% (active); in assay [2] (setting [7]) it was 13%; in assay [2] (setting [8]), 7%; in assay [2] (at 50.0 µM), 56.8%. For the same compound, the growth inhibition is 0% in assay [3] (setting [7]); 41% in assay [3] (setting [8]); 89.2% (active) in assay [3] (at 50.0 µM); -4% in assay [4] (setting [7]); 3% in assay [4] (setting [8]); 46.6% in assay [4] (at 50.0 µM). Further, the growth inhibition in assay [5] (setting [7]) was 0%; in assay [5] (setting [8]) it was 30%; in assay [5] (at 50.0 µM), 34.1%; in assay [6] (setting [7]), 13%; in assay [6] (setting [8]) it was 12%; in assay [6] (at 50.0 µM), 89.3% (active).
Take `CSC1=NSC(c2ccccc2)=C(c2ccccc2)S1`: the growth inhibition in assay [1] (setting [7]) is 7%; in assay [1] (setting [8]) it was 9%; in assay [1] (at 50.0 µM) it was 7.95%; in assay [2] (setting [7]) it was -15%; in assay [2] (setting [8]), 10%; in assay [2] (at 50.0 µM), -1.45%. Moreover, the growth inhibition was -11% in assay [3] (setting [7]); 0% in assay [3] (setting [8]); 27.8% in assay [3] (at 50.0 µM); 33% in assay [4] (setting [7]); 88% (active) in assay [4] (setting [8]); 62.5% in assay [4] (at 50.0 µM). The growth inhibition in assay [5] (setting [7]) is 9%; in assay [5] (setting [8]), 43%; in assay [5] (at 50.0 µM), 43.1%; in assay [6] (setting [7]) it was 5%; in assay [6] (setting [8]), 16%; in assay [6] (at 50.0 µM), 10.2%.
In the case of `c1ccc(CC(Nc2cccnc2)c2ccccc2)cc1` (stereo not given), the growth inhibition in assay [1] (setting [7]) is 6%; in assay [1] (setting [8]) it was 56%; in assay [1] (at 50.0 µM), 74.5% (active); in assay [2] (setting [7]) it was -13%; in assay [2] (setting [8]) it was 24%; in assay [2] (at 50.0 µM) it was 22.6%. The growth inhibition was -2% in assay [3] (setting [7]); 74% (active) in assay [3] (setting [8]); 74.1% (active) in assay [3] (at 50.0 µM); -1% in assay [4] (setting [7]); 28% in assay [4] (setting [8]); 21.9% in assay [4] (at 50.0 µM). Moreover, the growth inhibition was 24% in assay [5] (setting [7]); 40% in assay [5] (setting [8]); 56.1% in assay [5] (at 50.0 µM); 1% in assay [6] (setting [7]); 60% in assay [6] (setting [8]); 75.3% (active) in assay [6] (at 50.0 µM).
Regarding `COc1ccc(-c2cc(-c3ccc4c(c3)CC(C)O4)nc(N)n2)cc1` (stereo not given), the growth inhibition was 20% in assay [1] (setting [7]); 1% in assay [1] (setting [8]); 90.8% (active) in assay [1] (at 50.0 µM); 0% in assay [2] (setting [7]); -14% in assay [2] (setting [8]); 90.8% (active) in assay [2] (at 50.0 µM). Further, the growth inhibition is 20% in assay [3] (setting [7]); 3% in assay [3] (setting [8]); 91.2% (active) in assay [3] (at 50.0 µM); 19% in assay [4] (setting [7]); 15% in assay [4] (setting [8]); 86.5% (active) in assay [4] (at 50.0 µM). Besides, the growth inhibition in assay [5] (setting [7]) is 19%; in assay [5] (setting [8]), 15%; in assay [5] (at 50.0 µM), 88.7% (active); in assay [6] (setting [7]), -16%; in assay [6] (setting [8]), -19%; in assay [6] (at 50.0 µM) it was 88.7% (active).
Turning to `CC1=CC(C)C(C)N(CCNC(=O)Nc2ccccc2)c2ccccc21` (stereo not given), the growth inhibition in assay [1] (setting [7]) was 17%; in assay [1] (setting [8]), 51%; in assay [1] (at 50.0 µM), 77.2% (active); in assay [2] (setting [7]) it was 16%; in assay [2] (setting [8]) it was 33%; in assay [2] (at 50.0 µM), 80.9% (active). In addition, the growth inhibition was 14% in assay [3] (setting [7]); 71% (active) in assay [3] (setting [8]); 80.6% (active) in assay [3] (at 50.0 µM); 22% in assay [4] (setting [7]); 80% (active) in assay [4] (setting [8]); 75.5% (active) in assay [4] (at 50.0 µM). For the same compound, the growth inhibition is -14% in assay [5] (setting [7]); 75% (active) in assay [5] (setting [8]); 84.2% (active) in assay [5] (at 50.0 µM); 14% in assay [6] (setting [7]); 66% in assay [6] (setting [8]); 70.2% (active) in assay [6] (at 50.0 µM).
Turning to `Cc1c2cnccc2c(C)c2c1c1ccccc1n2CCCCCCNCc1ccccc1`, the growth inhibition in assay [1] (setting [7]) is 9%; in assay [1] (setting [8]), 95% (active); in assay [1] (at 50.0 µM), 99% (active); in assay [2] (setting [7]), -1%; in assay [2] (setting [8]), 76% (active); in assay [2] (at 50.0 µM), 99.2% (active). For the same compound, the growth inhibition in assay [3] (setting [7]) is 1%; in assay [3] (setting [8]) it was 91% (active); in assay [3] (at 50.0 µM), 99.3% (active); in assay [4] (setting [7]), 2%; in assay [4] (setting [8]), 83% (active); in assay [4] (at 50.0 µM), 98.2% (active). Moreover, the growth inhibition was 2% in assay [5] (setting [7]); 74% (active) in assay [5] (setting [8]); 98.8% (active) in assay [5] (at 50.0 µM); -3% in assay [6] (setting [7]); 97% (active) in assay [6] (setting [8]); 99% (active) in assay [6] (at 50.0 µM).
On to `CC(C)CC(N)C(=O)NNc1ccccc1` (stereo not given), for which the growth inhibition in assay [1] (setting [7]) was 29%; in assay [1] (setting [8]), 94% (active); in assay [1] (at 50.0 µM), 96.8% (active); in assay [2] (setting [7]) it was 23%; in assay [2] (setting [8]), 96% (active); in assay [2] (at 50.0 µM), 84.2% (active). The growth inhibition in assay [3] (setting [7]) was 30%; in assay [3] (setting [8]), 97% (active); in assay [3] (at 50.0 µM), 88.6% (active); in assay [4] (setting [7]), 19%; in assay [4] (setting [8]), 83% (active); in assay [4] (at 50.0 µM), 94.2% (active). Besides, the growth inhibition in assay [5] (setting [7]) is 37%; in assay [5] (setting [8]), 96% (active); in assay [5] (at 50.0 µM), 97.5% (active); in assay [6] (setting [7]), 72% (active); in assay [6] (setting [8]) it was 99% (active); in assay [6] (at 50.0 µM) it was 98% (active).
With `Cc1cc(NCCCCCCCCNc2cc(C)nc3cc(N(C)C)ccc23)c2ccc(N(C)C)cc2n1`, the growth inhibition was 18% in assay [1] (setting [7]); 95% (active) in assay [1] (setting [8]); 84.9% (active) in assay [1] (at 50.0 µM); 18% in assay [2] (setting [7]); 97% (active) in assay [2] (setting [8]); 90.5% (active) in assay [2] (at 50.0 µM). For the same compound, the growth inhibition is 53% in assay [3] (setting [7]); 97% (active) in assay [3] (setting [8]); 26.5% in assay [3] (at 50.0 µM); 24% in assay [4] (setting [7]); 97% (active) in assay [4] (setting [8]); 18.4% in assay [4] (at 50.0 µM). The growth inhibition in assay [5] (setting [7]) was 57%; in assay [5] (setting [8]) it was 97% (active); in assay [5] (at 50.0 µM) it was 32.1%; in assay [6] (setting [7]) it was 17%; in assay [6] (setting [8]), 96% (active); in assay [6] (at 50.0 µM) it was -17.5%.
Regarding `CC(=O)c1c2c(cc3c1CC1(C3)Cc3cc4c(c(C(=O)O)c3C1)CCC4)CCC2` (stereo not given), the growth inhibition in assay [1] (setting [7]) is 53%; in assay [1] (setting [8]) it was 94% (active); in assay [1] (at 50.0 µM), 84% (active); in assay [2] (setting [7]), 56%; in assay [2] (setting [8]), 96% (active); in assay [2] (at 50.0 µM) it was 79.8% (active). For the same compound, the growth inhibition in assay [3] (setting [7]) was 65%; in assay [3] (setting [8]), 97% (active); in assay [3] (at 50.0 µM), 89.6% (active); in assay [4] (setting [7]) it was 70% (active); in assay [4] (setting [8]) it was 95% (active); in assay [4] (at 50.0 µM), 84.2% (active). Moreover, the growth inhibition was 63% in assay [5] (setting [7]); 95% (active) in assay [5] (setting [8]); 83.5% (active) in assay [5] (at 50.0 µM); 73% (active) in assay [6] (setting [7]); 96% (active) in assay [6] (setting [8]); 83.4% (active) in assay [6] (at 50.0 µM).
